Activity calls are given as the source filed them. The call rests on the fitted dose curve; in most records, active means well fitted activation curve with a large enough effect; inconclusive means small, poorly fitted or top-dose-only effect; inactive means flat fitted curve, though single readings scatter.
assay: Cellular Toxicity (caspase-3) Mesangial (AID 660); conditions: mesangial cells, normalized: DMSO 0%, 100 µM tamoxifen 100%; series mostly up to 91.7 µM;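 further: combined caspase 3 and 7 activity read by Caspase-Glo luminescence; cells exposed to compound for 16 h before the caspase read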
Text: NIH Chemical Genomics Center [NCGC]
NIH Molecular Libraries Screening Centers Network [MLSCN]
National Institutes of Environmental Health Sciences [NIEHS]
National Toxicology Program [NTP]
We have developed a 1536-well cell-based assay for quantitative high throughput screening (qHTS) against a number of cell lines to determine in vitro caspase 3/7 of small molecules. This particular assay uses the mesangial cell line which is derived from normal human renal glomeruli.
NCGC Assay Protocol Summary:
The Caspase-Glo 3/7 assay (Promega) is a homogeneous method to measure caspase-3 and caspase-7 activities in cultured cells. The quantitation of caspase 3/7 activity is based on the cleavage of a peptide-aminoluciferin substrate. After caspase cleaves the substrate the free aminoluciferin is liberated and serves as the substrate of luciferase, which generates the light. The luminescent signal is proportional to amount of caspase 3/7 activity present.
Using the Caspase-Glo 3/7 assay, the amount of caspase 3/7 activity was measured in the mesangial cell line with complete culture medium following compound treatment for 16 hours. The assay was performed in opaque white 1536-well plates. In the screen, tamoxifen and doxorubicin were used as positive controls. Library compounds were measured for their ability to cause the activation of caspase 3/7 in the cell line, as reflected by an increase in luminescence signal, in a concentration-dependent manner. Data were normalized to the controls for basal activity (DMSO only) and 100% stimulation (100 uM tamoxifen). AC50 values were determined from concentration-response data modeled with the standard Hill equation.
qHTS protocol for caspase 3/7 assay in mesangial cell line
[Step] [Parameter] [Value] [Description]
1. Reagent; 5 uL; 1000 mesangial cells/well
2. Time; 5 hr; 37 °C incubation
4. Controls; 23 nL; Tamoxifen 0.23 uM to 100 uM & doxorubicin 7.0 pM to 100 uM
5. Time; 16 hr; 37 °C incubation
6. Reagent; 5 uL; Caspase-Glo 3/7 reagent
7. Time; 20 min; Room Temperature
8. Detection; Luminescence; Viewlux plate reader
Keywords: caspase 3/7, apoptosis, mesangial cell line, luminescence, NTPHTS, NTPHTS_NCGC, NIEHS, EPA, DSSTox, MLSMR, MLSCN, NIH Roadmap, qHTS, NCGC

SMILES	outcome
C[C@H]1CCC[C@H](O)CCCCCc2cc(O)cc(O)c2C(=O)O1	inactive
C[C@]12CCC(=O)C[C@@H]1CC[C@@H]1[C@@H]2CC[C@]2(C)[C@@H](O)CC[C@@H]12	inactive
C=CCN=C=S	inactive
CCCCCCCCOC(=O)c1ccccc1C(=O)OCCCCCCCC	inactive
O=C1CCO1	inactive
O=C1C2CC=CCC2C(=O)N1SC(Cl)(Cl)Cl (stereo unspecified)	inactive
Oc1cc(Cl)c(Cl)cc1Cl	inactive
NNC(N)=O	inactive
O=C/C=C/c1ccccc1	inactive
CC(C)CCON=O	inactive
C[C@H]1CC[C@@H]2[C@@H](C)[C@H]3[C@H](C[C@H]4[C@@H]5CC=C6CC(O[C@@H]7O[C@H](CO)[C@H](O)[C@H](O[C@@H]8O[C@H](CO)[C@@H](O)[C@H](O)[C@H]8O)[C@H]7O[C@H]7O[C@@H](C)[C@H](O)[C@@H](O)[C@H]7O)CC[C@]6(C)[C@H]5CC[C@]34C)N2C1 (stereo partly specified)	inactive
CCCCCl	inactive
O=C(O)C(Cl)(Cl)Cl	inactive
O=[N+]([O-])c1ccccc1	inactive
ClCC1CO1 (stereo unspecified)	inactive
CC(C)Nc1ccc(Nc2ccccc2)cc1	inactive

SMILES	outcome
ClC=C(Cl)Cl	inactive
O=C1C=CC(=O)C=C1	inactive
[O]=[Cd]	inactive
ClC(Cl)(Cl)Cl	inactive
S=C=S	inactive
[Cl-].[Cl-].[Hg+2]	inactive
CC(C)(C)c1cc(O)ccc1O	inactive
Clc1ccccc1Cl	inactive
O=CC=O	inactive
O=Cc1ccco1	inactive
[O]=[Cr](=[O])([OH])[O][Cr](=[O])(=[O])[OH]	inactive
CCOC(=O)c1ccccc1C(=O)OCC	inactive
COc1ccc2c(c1OC)C(=O)OC2C1c2cc3c(cc2CCN1C)OCO3 (stereo unspecified)	inactive
O=[N+]([O-])c1ccc(F)c([N+](=O)[O-])c1	inactive
COC1=CC(=O)O[C@@H](/C=C/c2ccccc2)C1	inactive

From PubChem BioAssay (NCATS)
